Structures are written as SMILES. Active and inactive are the calls of the source. Rule for the calls: active = hit-call score of the fitted dose curve at least 0.9, where 1 is the maximum; inactive = score below 0.9.

Sequence of Myc proto-oncogene protein (Homo sapiens) (P01106 whole entry, looked up): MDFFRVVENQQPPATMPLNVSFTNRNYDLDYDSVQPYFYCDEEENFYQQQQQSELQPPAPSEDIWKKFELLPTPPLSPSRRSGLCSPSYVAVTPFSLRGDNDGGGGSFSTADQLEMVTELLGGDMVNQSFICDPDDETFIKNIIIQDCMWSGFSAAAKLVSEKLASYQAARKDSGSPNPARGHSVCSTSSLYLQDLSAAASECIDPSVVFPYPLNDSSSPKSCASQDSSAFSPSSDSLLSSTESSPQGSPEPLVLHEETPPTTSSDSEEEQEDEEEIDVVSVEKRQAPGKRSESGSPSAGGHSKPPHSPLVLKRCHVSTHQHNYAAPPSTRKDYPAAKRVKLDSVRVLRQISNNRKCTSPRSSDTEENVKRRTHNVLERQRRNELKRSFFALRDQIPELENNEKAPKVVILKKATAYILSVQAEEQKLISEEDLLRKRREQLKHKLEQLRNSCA

The assay has as its target Myc proto-oncogene protein (Homo sapiens) (UniProt P01106). In words: ATG_Myc_CIS: Attagene CIS-FACTORIAL HepG2 Assay for human Myelocytomatosis (Myc) Proto-Oncogene Transcription Factor (AID 2282990). As to conditions: HepG2, Attagene cis-reporter transcription factor activity; actives raise or lower the signal. The protocol: ATG_CIS is a cell-based, multiplexed-readout assay that uses HepG2, a human liver cell line, with measurements taken at 24 hours after chemical dosing in a 24-well plate.ATG_Myc_CIS is one of 52 assay component(s) measured or calculated from the ATG_CIS assay. It is designed to make measurements of mRNA induction, a form of inducible reporter, as detected with fluorescence intensity signals by Reverse transcription polymerase chain reaction (RT-PCR) and Capillary electrophoresis technology.Data from the assay component ATG_Myc_CIS was analyzed into 1 assay endpoint. This assay endpoint, ATG_Myc_CIS, was analyzed with bidirectional fitting relative to DMSO as the negative control and baseline of activity. Using a type of inducible reporter, measures of mRNA for gain or loss-of-signal activity can be used to understand the reporter gene at the transcription factor-level as they relate to the gene MYC. Furthermore, this assay endpoint can be referred to as a primary readout, because this assay has produced multiple assay endpoints where this one serves a reporter gene function. To generalize the intended target to other relatable targets, this assay endpoint is annotated to the dna binding intended target family, where the subfamily is basic helix-loop-helix leucine zipper.
Human liver HepG2 cells are transiently transfected with multiple reporter transcription units (MRTUs) in 6-well plates using FuGene 6 reagent (Roche; 3 ml FuGene/1 mg DNA). The MRTU constructs are regulated by a cis-regulating element (promoter). […] A major difference between the CIS and TRANS system is that in CIS activities of endogenous TFs are measured, whereas the TRANS assay evaluates changes in activities of exogenous, chimeric NR-Gal4 proteins. […] At the end of 24 hour incubation, total RNA was isolated using TriZol reagent (Invitrogen). The isolated RNA is then reverse-transcribed using oligo(dT) primer and Mo-MLV reverse transcriptase (Invitrogen) with DNAse I (Ambion) treatment for 30 min. The one-tenth of the produced cDNA was amplified by PCR using Taq DNA polymerase (Invitrogen) and two reporter sequence-specific primers. The PCR products were fluorescently labeled by primer extension with 6-arboxyfluorescein (6-FAM) 5'-labeled reporter sequence-specific primer (2 min at 95 C, 20 s at 68 C and 10 min at 72 C) and these products were digested with 5U of HpaI (New England Biolabs) for 2h at 37 C. The fragments were purified using Qiaquick PCR columns (Qiagen), analyzed on an ABI 3130xL genetic analyzer (Applied Biosystems) with peak positions identified by using a set of X-rhodamine (ROX)-labeled MapMarker1000 molecular weight standards (BioVentures). The raw capillary electrophoresis data was processed using Attagraph software (Attagene).
Turning to `Cc1ccc(S(=O)(=O)OCC(F)(F)C(F)(F)C(F)(F)C(F)(F)C(F)(F)C(F)F)cc1`, the call was inactive.

For the molecule `CCCCCC=O`, the molecule was called inactive.

With `C=C(C)C(=O)OCCC(F)(F)C(F)(F)C(F)(F)C(F)(F)C(F)(C(F)(F)F)C(F)(F)F`, the molecule was called inactive.

As to `O=C(C=Cc1ccccc1)OCC=Cc1ccccc1`, the outcome was inactive.

As to `FC(F)(Br)C(F)(F)C(F)(F)C(F)(F)C(F)(F)C(F)(F)Br`, the molecule was classed as inactive.

Turning to `CC(Cc1ccc(O)c(O)c1)C(C)Cc1ccc(O)c(O)c1` (stereo not given), the call was inactive.

In the case of `C=C(C)C(=O)OCC(F)(F)C(F)(F)C(F)(F)F`, the call was inactive.

Turning to `CCCCCCC(C)OC(=O)CCCCC(=O)OC(C)CCCCCC` (stereo not given), the molecule was classed as inactive.

As to `OCC(F)(F)C(F)(F)C(F)(F)C(F)F`, the outcome was inactive.

With `CCCCCCOC(=O)c1ccccc1`, the call was inactive.

`C1COCCN1`: the molecule was called inactive.

Turning to `Cc1ccc(S(=O)(=O)NCl)cc1`, the call was inactive.

Consider `CCCCCCOC(=O)c1ccccc1O`, for which the molecule was classed as inactive.

On to `CC(C)c1ccccc1N`, for which the outcome was inactive.

For the molecule `O=C(O)C(F)(F)C(F)(F)C(F)(F)C(F)(F)C(F)(F)C(F)(F)C(F)(F)C(F)(F)C(F)(F)C(F)(F)C(F)(F)C(F)(F)C(F)(F)F`, the molecule was called inactive.

On to `O=C(Cl)C(F)(F)C(F)(F)C(F)(F)C(F)(F)C(F)(F)C(F)(F)C(F)(F)C(F)(F)F`, for which the call was inactive.

Regarding `CC(=O)Nc1ccc(N=Nc2cc(C)ccc2O)cc1`, the call was inactive.

Consider `N=C(N)C(F)(F)C(F)(F)C(F)(F)C(F)(F)C(F)(F)C(F)(F)C(F)(F)F`, for which the call was inactive.

With `CO[Si](OC)(c1ccccc1)c1ccccc1`, the outcome was inactive.

As for `FC(F)(F)C(F)(F)C(F)(F)CI`, the molecule was classed as inactive.

On to `CNC(=S)NC`, for which the molecule was classed as inactive.

For `FC(F)(F)C(F)(F)C(F)(F)C(F)(F)C(F)(F)C(F)(F)CCS`, the outcome was inactive.

For `Nc1cc(Cl)c(N)c(Cl)c1`, the outcome was inactive.

As to `CCC(=O)OCCc1ccccc1`, the call was inactive.

On to `C=C(C)C(=O)OCC(F)(F)C(F)(F)C(F)(F)C(F)(F)C(F)(F)C(F)(F)C(F)(F)F`, for which the result was inactive.

With `CN(C)Cc1ccccc1O`, the molecule was classed as inactive.

Turning to `O=S(=O)(OCCOC(F)(F)F)C(F)(F)F`, the call was inactive.

Take `Cc1cc(C)cc(O)c1`: the outcome was inactive.

Turning to `COC(=O)CCC(F)(F)C(F)(F)C(F)(F)C(F)(F)F`, the call was inactive.

With `CCc1c(Br)c(Br)c(Br)c(Br)c1Br`, the molecule was classed as inactive.

On to `COC(=O)C1CCC(C(=O)OC)CC1` (stereo not given), for which the molecule was classed as inactive.

As to `Oc1ccc(Nc2ccccc2)cc1`, the molecule was classed as inactive.

As to `O=C(O)C=C(C(F)(F)F)C(F)(F)F`, the molecule was called inactive.

Turning to `O=C(O)C(F)(F)C(F)(F)C(F)(F)C(F)(F)C(F)(F)C(F)(F)C(F)(F)C(F)(F)C(F)(F)C(F)F`, the call was inactive.

As for `c1ccc(-c2ccccc2-c2ccccc2)cc1`, the outcome was inactive.

On to `CCc1ccc(C(c2ccc(CC)cc2)C(Cl)Cl)cc1`, for which the molecule was called inactive.

Turning to `CCCCCCCCC(F)(F)C(F)(F)C(F)(F)C(F)(F)C(F)(F)C(F)(F)F`, the call was inactive.

Regarding `FC(F)(F)C(F)(F)CNCC(F)(F)C(F)(F)F`, the result was inactive.

As for `CS(C)(=O)=O`, the call was inactive.

On to `Nc1ccc(Oc2cccc(Oc3ccc(N)cc3)c2)cc1`, for which the molecule was called inactive.

Source of the values: PubChem BioAssay (EPA / NIEHS).
